Results filed as inconclusive are left out. Activity calls are given as the source filed them. Unless noted, calls follow the shape of the full dose curve.
Experiments:
[1] = qHTS assay to identify small molecule agonists of the peroxisome proliferator-activated receptor delta (PPARd) signaling pathway - cell viability counter screen (AID 743211; active = well fitted curve in the direction sought with a large enough effect in the repeat runs; an effect the other way counts as inactive or inconclusive; also: nearly all actives have a fitted effect of over 55% in size)
Procedure, shortened: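 Tox21 library compounds, delivered in DMSO, were incubated 17 h with PPARd-bla HEK293H cells; cytotoxicity was taken from CellTiter-Glo luminescence read 30 min after reagent addition.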

[2] = qHTS assay to identify small molecule agonists of the farnesoid-X-receptor (FXR) signaling pathway - cell viability counter screen (AID 743218; active = well fitted curve in the direction sought with a large enough effect in the repeat runs; an effect the other way counts as inactive or inconclusive; also: nearly all actives have a fitted effect of over 45% in size)
Procedure, shortened: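 FXR-UAS-bla HEK 293T cells exposed to compounds for 16 h at 37C. Cytotoxicity read in the same wells by CellTiter-Glo luminescence after 30 min at room temperature, following the beta-lactamase FRET read.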

[3] = qHTS assay to identify small molecule antagonists of the farnesoid-X-receptor (FXR) signaling pathway - cell viability counter screen (AID 743221; active = well fitted cell-killing curve with a large enough effect in the repeat runs, not every such curve was filed as active; also: nearly all actives have a fitted effect of over 50% in size)
Procedure, shortened: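 Cytotoxicity is taken from ATP luminescence (CellTiter-Glo, 30 min, room temperature) in FXR-bla HEK 293T cells previously incubated 16 h at 37 C with compound and chenodeoxycholic acid at 50 uM final.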

[4] = target: Vitamin D3 receptor (Homo sapiens) (UniProt P11473); assay: qHTS assay to identify small molecule antagonists of the vitamin D receptor (VDR) signaling pathway (AID 743223; active = well fitted inhibition curve with a large enough effect in the signal ratio in the repeat runs, not every such curve was filed as active; the % refers to the signal ratio)
Procedure, shortened: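 Quantitative HTS in VDR-bla reporter cells stimulated with 1alpha,25-dihydroxyvitamin D3, 3 nM final. Compound exposure 16 h, 37C, 5% CO2. Read-out: beta-lactamase FRET substrate fluorescence, 2 h RT.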

[5] = qHTS assay to identify small molecule agonists of the NFkB signaling pathway (AID 1159509; active = well fitted curve in the direction sought with a large enough effect in the signal ratio in the repeat runs, not every such curve was filed as active; the % refers to the signal ratio; also: series mostly up to about 61 µM)
Procedure, shortened: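 NFkB-bla ME-180 cells carry a beta-lactamase reporter under an NF-kB response element. They were plated overnight, then exposed to compounds for 5 h at 37 C. Read-out is LiveBLAzer FRET after 1.5 hr at room temperature (405 nm excitation; 460/530 nm emission).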

[6] = qHTS assay to identify small molecule agonists of the NFkB signaling pathway - cell viability counter screen (AID 1159515); also: series mostly up to about 61 µM; nearly all actives have a fitted effect of over 55% in size
Procedure, shortened: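 NFkB-bla ME-180 cells, 2,000/well, plated overnight at 37 C; compound added for 5 hr at 37 C. Viability read in the same wells as the bla reporter, by CellTiter-Glo luminescence after 30 min at room temperature.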

[7] = qHTS assay to identify small molecule agonists of the endoplasmic reticulum stress response signaling pathway - cell viability counter screen (AID 1159517);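 also: HeLa cells carrying an ER stress response element beta-lactamase reporter; series mostly up to about 61 µM; nearly all actives have a fitted effect of over 50% in size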
Procedure, shortened: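 HeLa cells carrying an ESRE-driven beta-lactamase reporter receive compound for 5 hr at 37 C. Cell viability is then gauged with CellTiter-Glo by luminescence, 30 min at room temperature.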

[8] = qHTS assay to identify small molecule antagonists of the retinoid-related orphan receptor gamma (ROR-gamma) signaling pathway - cell viability counter screen (AID 1159520; active = well fitted curve in the direction sought with a large enough effect in the repeat runs; an effect the other way counts as inactive or inconclusive; also: nearly all actives have a fitted effect of over 50% in size)
Procedure, shortened: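 Cytotoxicity was read from cellular ATP (CellTiter-Glo luminescence) after 16 hr at 37 C with 1 uM doxycycline induction. The inducer was added 2 hr after compound transfer to Tet-on ROR gamma CHO cells.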

[9] = qHTS assay to identify small molecule agonists of the AP-1 signaling pathway - cell viability counter screen (AID 1159525); also: nearly all actives have a fitted effect of over 55% in size
Procedure, shortened: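 Luminescent ATP readout (Cell Titer Glo, 30 min RT), normalised to DMSO and tetra n-octyl ammonium bromide controls. Cells were ME-180 AP-1-bla in 0.5% dialyzed FBS Opti-MEM, with a 5 h, 37 °C compound exposure.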

[10] = qHTS assay to identify small molecule agonists of the AP-1 signaling pathway (AID 1159526)
[11] = target: Peroxisome proliferator-activated receptor delta (Homo sapiens) (UniProt Q03181); assay: qHTS assay to identify small molecule agonists of the peroxisome proliferator-activated receptor delta (PPARd) signaling pathway (AID 743212)
Procedure, shortened: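 HEK293H PPARd-bla cells; 5 h preincubation 37 C/5% CO2; compound (DMSO) 37 C; LiveBLAzer B/G FRET substrate 2 h RT; fluorescence intensity.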

[12] = target: Peroxisome proliferator-activated receptor delta (Homo sapiens) (UniProt Q03181); assay: qHTS assay to identify small molecule antagonists of the peroxisome proliferator-activated receptor delta (PPARd) signaling pathway (AID 743215; active = well fitted inhibition curve with a large enough effect in the signal ratio in the repeat runs, not every such curve was filed as active; the % refers to the signal ratio;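 also: cells stimulated with agonist L165041 at 300 nM final during compound exposure; series mostly up to about 62 µM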)
Procedure, shortened: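 PPARd-bla HEK293H cells (UAS-bla reporter) preincubated 5 h, then given compound plus 300 nM final L165041 agonist for 17 h at 37 C. Beta-lactamase activity read by LiveBLAzer B/G FRET substrate fluorescence after 2 h at room temperature.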

[13] = target: Bile acid receptor (Homo sapiens) (UniProt Q96RI1); assay: qHTS assay to identify small molecule antagonists of the farnesoid-X-receptor (FXR) signaling pathway (AID 743217; active = well fitted inhibition curve with a large enough effect in the signal ratio in the repeat runs, not every such curve was filed as active; the % refers to the signal ratio)
Procedure, shortened: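 FXR-UAS-bla HEK 293T cells (beta-lactamase reporter) given compound plus chenodeoxycholic acid (50 uM final), 16 h at 37C. LiveBLAzer B/G FRET substrate added for 2 h at room temperature; fluorescence read.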

[14] = target: Vitamin D3 receptor (Homo sapiens) (UniProt P11473); assay: qHTS assay to identify small molecule agonists of the vitamin D receptor (VDR) signaling pathway (AID 743222)
Procedure, shortened: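 VDR-bla cells plated 4 h at 37 C, then exposed to compounds for 16 h at 37 C. Beta-lactamase reporter activity measured by fluorescence after 2 h room-temperature loading with LiveBLAzer B/G FRET substrate.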

[15] = qHTS assay to identify small molecule agonists of the vitamin D receptor (VDR) signaling pathway - cell viability counter screen (AID 743224; active = well fitted curve in the direction sought with a large enough effect in the repeat runs; an effect the other way counts as inactive or inconclusive; also: series mostly up to about 63 µM; nearly all actives have a fitted effect of over 50% in size)
Procedure, shortened: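 VDR-bla cells, 4 h after plating, exposed to compounds for 16 h at 37C; viability then read in the same wells as CellTiter-Glo luminescence after 30 min at room temperature, following the bla FRET read.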

[16] = qHTS assay to identify small molecule antagonists of the vitamin D receptor (VDR) signaling pathway - cell viability counter screen (AID 743225; active = well fitted curve in the direction sought with a large enough effect in the repeat runs; an effect the other way counts as inactive or inconclusive; also: nearly all actives have a fitted effect of over 50% in size)
Procedure, shortened: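 Same-well multiplex: following 16 h treatment of HEK 293T cells carrying a UAS-driven beta-lactamase reporter with compound and agonist (3 nM final), and a 2 h FRET substrate step, CellTiter-Glo was added and luminescence read after 30 min.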

[17] = target: Nuclear receptor ROR-gamma (Homo sapiens) (UniProt P51449); assay: qHTS assay to identify small molecule antagonists of the retinoid-related orphan receptor gamma (ROR-gamma) signaling pathway (AID 1159521; active = well fitted curve in the direction sought with a large enough effect in the repeat runs; an effect the other way counts as inactive or inconclusive)
Procedure, shortened: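 Inducible-expression reporter assay: doxycycline (1 uM final) switched on RORγ in CHO cells bearing a ROR response element-luciferase construct, with test compounds present from 2 h beforehand. Decreased luminescence after 16 h defined antagonist activity.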

[18] = qHTS assay to identify small molecule antagonists of the peroxisome proliferator-activated receptor delta (PPARd) signaling pathway - cell viability counter screen (AID 743213; active = well fitted curve in the direction sought with a large enough effect in the repeat runs; an effect the other way counts as inactive or inconclusive; also: nearly all actives have a fitted effect of over 50% in size)
Procedure, shortened: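 Viability counter-screen, qHTS format: PPARd-bla HEK293H, L165041 300 nM final, 17 h compound exposure at 37 C, CellTiter-Glo luminescence after 30 min RT.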

[19] = target: Bile acid receptor (Homo sapiens) (UniProt Q96RI1); assay: qHTS assay to identify small molecule agonists of the farnesoid-X-receptor (FXR) signaling pathway (AID 743220; active = well fitted activation curve with a large enough effect in the signal ratio in the repeat runs, not every such curve was filed as active; the % refers to the signal ratio)
Procedure, shortened: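 Beta-lactamase reporter under UAS control in GeneBLAzer FXR HEK 293T cells (5000/well) measured with LiveBLAzer FRET substrate after 2 h at room temperature. Compound exposure lasted 16 h at 37C.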

Measured: Potency

Peroxisome proliferator-activated receptor delta (Homo sapiens), sequence (Q03181 whole entry, looked up): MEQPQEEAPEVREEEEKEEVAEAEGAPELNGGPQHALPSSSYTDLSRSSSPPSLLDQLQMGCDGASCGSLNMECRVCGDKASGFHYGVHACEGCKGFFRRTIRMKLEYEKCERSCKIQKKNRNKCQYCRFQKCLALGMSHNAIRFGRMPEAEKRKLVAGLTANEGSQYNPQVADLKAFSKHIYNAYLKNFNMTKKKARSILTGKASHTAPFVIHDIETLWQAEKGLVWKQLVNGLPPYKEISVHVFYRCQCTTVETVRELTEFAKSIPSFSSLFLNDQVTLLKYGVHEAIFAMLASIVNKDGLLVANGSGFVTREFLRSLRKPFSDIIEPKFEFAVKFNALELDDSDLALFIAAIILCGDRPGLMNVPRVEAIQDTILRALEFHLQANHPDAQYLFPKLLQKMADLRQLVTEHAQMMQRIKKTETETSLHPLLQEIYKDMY
Vitamin D3 receptor (Homo sapiens), sequence (P11473 whole entry, looked up): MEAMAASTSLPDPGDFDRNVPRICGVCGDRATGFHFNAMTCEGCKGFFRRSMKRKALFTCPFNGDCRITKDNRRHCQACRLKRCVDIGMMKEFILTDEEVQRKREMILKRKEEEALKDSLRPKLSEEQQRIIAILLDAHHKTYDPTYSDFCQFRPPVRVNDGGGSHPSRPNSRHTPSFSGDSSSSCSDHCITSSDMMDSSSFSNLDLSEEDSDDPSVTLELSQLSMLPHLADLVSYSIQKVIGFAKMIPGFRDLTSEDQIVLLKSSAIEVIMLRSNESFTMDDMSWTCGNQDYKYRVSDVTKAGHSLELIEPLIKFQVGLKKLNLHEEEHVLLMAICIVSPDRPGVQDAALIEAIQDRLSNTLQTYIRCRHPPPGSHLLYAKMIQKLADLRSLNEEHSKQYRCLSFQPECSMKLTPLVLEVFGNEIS
Bile acid receptor (Homo sapiens), sequence (Q96RI1 whole entry, looked up): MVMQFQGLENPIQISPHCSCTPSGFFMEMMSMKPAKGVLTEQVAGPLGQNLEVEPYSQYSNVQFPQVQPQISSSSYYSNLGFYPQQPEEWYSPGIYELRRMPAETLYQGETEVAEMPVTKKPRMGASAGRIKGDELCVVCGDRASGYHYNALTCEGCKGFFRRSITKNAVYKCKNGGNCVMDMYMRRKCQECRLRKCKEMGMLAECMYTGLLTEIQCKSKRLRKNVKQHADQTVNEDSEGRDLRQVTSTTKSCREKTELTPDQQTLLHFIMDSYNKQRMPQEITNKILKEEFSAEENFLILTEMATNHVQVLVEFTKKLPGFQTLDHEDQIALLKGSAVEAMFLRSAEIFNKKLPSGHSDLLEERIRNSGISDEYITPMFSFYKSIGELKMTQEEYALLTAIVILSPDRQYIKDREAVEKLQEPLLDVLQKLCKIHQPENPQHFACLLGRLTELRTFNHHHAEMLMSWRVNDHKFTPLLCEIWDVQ

CCOC(=O)N1CCC(Nc2ccc(Cl)cc2N)CC1
inactive: [1] | [2] | [3] | [4] | [5] | [6] | [7] | [8] | [9] | [10]

CCCCCCCCCCCCCC(=O)OCC(O)CO (stereo not given)
not listed: [1] | [4] | [16] | [17] | [18] | [19]
inactive: all other assays above

CC(C(=O)O)c1ccc(C(=O)c2cccs2)cc1 (stereo not given)
not listed: [11] | [12] | [13] | [18] | [19]
inactive: all other assays above

CCO[Si](C)(CCCOCC1CO1)OCC (stereo not given)
not listed: [1] | [8] | [11] | [13] | [14] | [19]
inactive: all other assays above

CCCCCc1ccco1
not listed: [1] | [4] | [8] | [13] | [15] | [16] | [18]
inactive: all other assays above

CC12CC3CC(C)(C1)CC(N)(C3)C2
not listed: [4] | [11] | [12] | [13] | [17] | [18] | [19]
inactive: all other assays above

C=Cc1ccc(OC(C)=O)cc1
not listed: [2] | [13] | [17] | [19]
inactive: all other assays above

CC1C(C)(C)C2=C(C(=O)CCC2)C1(C)C (stereo not given)
not listed: [10] | [13] | [18] | [19]
inactive: all other assays above

CCCCCCCC/C=C/C(=O)O
not listed: [11] | [12] | [13] | [19]
inactive: all other assays above

CC1=CC[C@@]23C[C@@H]1C(C)(C)[C@@H]2CC[C@H]3C
not listed: [3] | [4] | [11] | [12] | [13] | [14] | [18] | [19]
inactive: all other assays above

Reference: PubChem BioAssay (Tox21)
